Assay [1] is described as follows: Human pregnane X receptor (PXR) small molecule agonists, qHTS cell viability counter screen (AID 1346977). Note: nearly all actives have a fitted effect of over 50% in size. Note: potency is the fitted concentration of half-maximal effect. An outline of the steps:
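In each well, the PXR reporter HepG2 line was checked for viability: CellTiter-Fluor reagent added 23hr post-dosing, fluorescence read after 1hr incubation at 37C.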

A short description of assay [2]: Caspase-3/7 induction in HepG2 cells by small molecules, qHTS assay (AID 1346978). Note: nearly all actives have a fitted effect of over 15% in size. The essentials: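 Caspase-3/7 induction was measured by Caspase-Glo 3/7 luminescence (30 min, room temperature) after a 17 hr compound exposure of wild-type HepG2 cells seeded at 2,000 per well and pre-incubated 5 hr.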
On the technique in general: qHTS replaces the single test concentration by a dilution series.

A short description of assay [3]: Caspase-3/7 induction in CHO-K1 cells by small molecules, qHTS cell viability counter screen (AID 1346979). Note: nearly all actives have a fitted effect of over 35% in size. Note: potency is the fitted concentration of half-maximal effect. The essentials:
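Following a 5hr settling period, CHO-K1 cells at 1,500 per well received DMSO-dissolved compounds. Cell viability was quantified 16hr later by CellTiter-Fluor fluorescence, measured after 1hr with reagent at 37C.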

The nature of assay [4]: Caspase-3/7 induction in CHO-K1 cells by small molecules, qHTS assay (AID 1346980). Note: nearly all actives have a fitted effect of over 15% in size. The essentials:
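Luminescent Caspase-Glo 3/7 read (30min, room temperature) quantified apoptosis induction. Cells were wild-type CHO-K1, treated with compound for 17hr at 37 C and 5% CO2.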

A short description of assay [5]: Caspase-3/7 induction in HepG2 cells by small molecules, qHTS cell viability counter screen (AID 1346981). Note: nearly all actives have a fitted effect of over 30% in size. Note: potency is the fitted concentration of half-maximal effect. An outline of the steps:
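Cell viability is measured as a cytotoxicity counter screen alongside the Caspase-Glo 3/7 readout in identical wells. Wild-type HepG2 cells are treated with test compounds for 16 hr at 37 C before CellTiter-Fluor addition and a 1-hr incubation.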

Assay [6] addresses Nuclear receptor subfamily 1 group I member 2 (Homo sapiens) (UniProt O75469). Briefly: Human pregnane X receptor (PXR) small molecule agonists, qHTS assay (AID 1346982). Note: nearly all actives have a fitted effect of over 35% in size. The essentials: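 Cells: HepG2 stably carrying PXR-Luc. Medium held 5% charcoal-stripped FBS. Compounds in DMSO added after 5 hr plating, incubated 24 hr, then luminescence quantified with ONE-Glo.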
For assay [7], the target named is Nuclear receptor subfamily 1 group I member 2 (Rattus norvegicus) (UniProt Q9R1A7). Briefly: Rat pregnane X receptor (rPXR) activation by small molecules, qHTS assay (AID 1346983). Note: nearly all actives have a fitted effect of over 20% in size. The following applies: rPXR luciferase reporter cells, One-Glo luminescence, 24 h; max activation: active compounds read high. An outline of the steps:
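Luminescent readout (One-Glo luciferase, 30 min room temperature) followed 24 hr compound treatment at 37 C of rPXR cells plated 2,000 per well and preincubated 5hr; qHTS format with compounds delivered in DMSO.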

For assay [8], the target named is Nuclear receptor subfamily 1 group I member 2 (Homo sapiens) (UniProt O75469). The assay can be described thus: CYP3A4 induction through human pregnane X receptor (PXR) by small molecules, qHTS assay (AID 1346984). Note: nearly all actives have a fitted effect of over 40% in size. Note: potency is the fitted concentration of half-maximal effect. An outline of the steps: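 Quantitative HTS in DPX-2 cells, i.e. HepG2 transfected with PXR response element and CYP3A4-promoter luciferase. Compounds in DMSO incubated 24hr at 37C; then P450-Glo CYP3A4 substrate, 3uM final, 3hr; One-Glo luminescence.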

Assay [9] has the same target. The assay can be described thus: Human pregnane X receptor (PXR) activation by small molecules, qHTS assay (AID 1346985). Note: nearly all actives have a fitted effect of over 40% in size. The essentials: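 DPX-2 cells (HepG2 co-transfected with a PXR response element and a CYP3A4-promoter luciferase construct) were seeded at 2,000 per well, rested 5 hr at 37C, then exposed to DMSO-dissolved compounds for 24 hr. Activation was read as luciferase luminescence.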

Assay [10] deals with Cytochrome P450 2D6 (Homo sapiens) (UniProt P10635). The assay can be described thus: Cytochrome P450 Family 2 Subfamily D Member 6 (CYP2D6) small molecule antagonists: luciferase reporter qHTS assay (AID 1671196). Note: nearly all actives have a fitted effect of over 50% in size. Note: potency is the fitted concentration of half-maximal effect. An outline of the steps:
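Enzyme and proluciferin substrate were first combined with test chemical for 10 min at room temperature. Adding NADPH regeneration solution started a 1 h reaction, stopped with luciferin detection reagent and read by luminescence 20 min later.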

Values without a mark were called inactive. Records with an inconclusive call do not appear. Calls of active or inactive are those of the source. Calls come from the whole dose curve; as a rule, active = well fitted curve in the direction sought with a large enough effect in the repeat runs; inconclusive = weak or mixed curves; inactive = no such curve, though single readings can be large; an effect the other way counts as inactive or inconclusive.
% is set by controls: 0 for no effect and ±100 for the full control effect.

Sequence of Cytochrome P450 2D6 (Homo sapiens) (P10635 whole entry, looked up): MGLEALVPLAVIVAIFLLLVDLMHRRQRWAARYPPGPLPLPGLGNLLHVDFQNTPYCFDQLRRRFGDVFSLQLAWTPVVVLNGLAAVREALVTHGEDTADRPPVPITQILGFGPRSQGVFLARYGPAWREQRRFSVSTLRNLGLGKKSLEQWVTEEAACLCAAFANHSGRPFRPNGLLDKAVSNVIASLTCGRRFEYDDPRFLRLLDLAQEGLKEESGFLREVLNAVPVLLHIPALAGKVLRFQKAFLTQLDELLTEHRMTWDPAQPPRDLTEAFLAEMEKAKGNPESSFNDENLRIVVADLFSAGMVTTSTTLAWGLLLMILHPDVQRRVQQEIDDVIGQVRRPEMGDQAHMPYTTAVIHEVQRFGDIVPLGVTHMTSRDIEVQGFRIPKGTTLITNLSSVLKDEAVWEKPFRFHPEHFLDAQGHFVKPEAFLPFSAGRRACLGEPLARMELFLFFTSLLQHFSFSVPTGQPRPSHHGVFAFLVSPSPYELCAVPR
Sequence of Nuclear receptor subfamily 1 group I member 2 (Rattus norvegicus) (Q9R1A7 whole entry, looked up): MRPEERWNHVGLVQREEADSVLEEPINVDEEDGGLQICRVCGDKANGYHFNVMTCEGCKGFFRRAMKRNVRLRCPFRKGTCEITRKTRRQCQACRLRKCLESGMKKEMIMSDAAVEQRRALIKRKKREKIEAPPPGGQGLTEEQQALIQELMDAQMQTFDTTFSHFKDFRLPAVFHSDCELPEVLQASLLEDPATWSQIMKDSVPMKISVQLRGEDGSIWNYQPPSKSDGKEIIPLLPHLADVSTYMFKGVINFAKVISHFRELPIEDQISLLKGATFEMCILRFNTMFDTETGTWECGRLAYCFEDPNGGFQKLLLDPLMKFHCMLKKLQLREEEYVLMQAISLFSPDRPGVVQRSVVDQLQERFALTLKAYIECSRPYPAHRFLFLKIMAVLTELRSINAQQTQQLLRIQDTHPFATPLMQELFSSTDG
Sequence of Nuclear receptor subfamily 1 group I member 2 (Homo sapiens) (O75469 whole entry, looked up): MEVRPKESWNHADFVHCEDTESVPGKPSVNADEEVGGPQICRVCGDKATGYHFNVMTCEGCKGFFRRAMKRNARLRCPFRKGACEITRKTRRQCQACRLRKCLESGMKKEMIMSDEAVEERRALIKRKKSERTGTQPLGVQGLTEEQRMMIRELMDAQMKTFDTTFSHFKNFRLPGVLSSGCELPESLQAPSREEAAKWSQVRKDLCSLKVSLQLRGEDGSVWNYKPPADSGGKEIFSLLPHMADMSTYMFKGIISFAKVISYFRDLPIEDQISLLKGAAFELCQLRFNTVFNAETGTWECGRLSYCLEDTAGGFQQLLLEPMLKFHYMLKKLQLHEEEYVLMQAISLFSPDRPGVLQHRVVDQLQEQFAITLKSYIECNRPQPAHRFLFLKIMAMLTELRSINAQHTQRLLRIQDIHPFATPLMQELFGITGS

As for `CC[C@H](C)[C@H](N)C(=O)O`, the Potency result in assay [1], in [3], in assay [4], in assay [5], in assay [6] and in [8] was “inactive” in each case. Also, the Potency entry in assay [9] and in assay [10] was “inactive” each time. In addition, the call in assay [2] was inactive. In addition, in assay [7], the max activation was -0.0819%.
Take `O=C1CCCCCO1`: the Potency entry in assay [1], in [3], in [4], in assay [5] and in assay [6] was “inactive” throughout. The result in [2] was inactive.
In the case of `CC(C)=CCCC(C)CC=O` (stereo not drawn), the Potency entry in assay [1], in assay [3], in assay [4] and in assay [5] was “inactive” in each case. Besides, the result in assay [2] was inactive.
In the case of `CCN(CC)CCc1nc(-c2ccccc2)no1`, the Potency entry in [1], in assay [3], in assay [4], in [5], in assay [6] and in assay [8] was “inactive” throughout. Besides, in [9], the Potency entry is “inactive”. For the same molecule, the molecule was called inactive in assay [2]. Further, in assay [7], the max activation was -0.305%. For the same molecule, the Potency in assay [10] was 7.76 µM (active).
For `CCN(CC)C(C)=O`, the Potency entry in assay [1], in assay [3], in [4], in assay [5] and in assay [6] was “inactive” each time. Further, in assay [2], the molecule was classed as inactive.
As to `CCN(CC)C(C)CN1c2ccccc2Sc2ccccc21` (stereo not drawn), the Potency entry in assay [1], in assay [3], in assay [4], in assay [5], in assay [6] and in assay [9] was “inactive” in each case. Also, in assay [2], the result was inactive. In addition, the max activation in assay [7] was -0.328%. The Potency in assay [8] was 3.98 µM (active); in assay [10] it was 30.9 µM (active).
As to `N=C(N=C(N)N)N1CCOCC1`, the Potency entry in [1], in [3], in assay [4], in assay [5], in assay [6] and in [8] was “inactive” each time. Moreover, the Potency entry in [9] and in [10] was “inactive” each time. Further, the molecule was classed as inactive in [2]. Further, in assay [7], the max activation is -1.18%.
Regarding `CC(=O)CC(=O)c1ccccc1`, the Potency entry in [1], in [3], in [4] and in [5] was “inactive” each time. Further, in assay [2], the result was inactive.
With `CCOc1nc2cccc(C(=O)O)c2n1Cc1ccc(-c2ccccc2-c2nn[nH]n2)cc1`, the Potency entry in assay [1], in assay [3], in assay [4], in assay [5] and in [6] was “inactive” each time. Besides, the call in [2] was inactive. Further, the max activation in assay [7] was -0.587%.
Take `O=S1(=O)N=C(O)c2ccccc21`: the Potency entry in assay [1], in assay [3] and in assay [4] was “inactive” in each case. Further, the molecule was classed as inactive in [2].
Turning to `Nc1ccc(C(=O)N2CC3CC(CN(Cc4ccccc4)C3)C2)cc1`, the Potency entry in [1], in assay [3], in [4], in assay [5] and in assay [6] was “inactive” throughout. Further, the result in [2] was inactive.
Consider `O=C(O)/C=C/c1cnc[nH]1`, for which the Potency entry in [1], in assay [3], in assay [4], in assay [5] and in [6] was “inactive” in each case. For the same molecule, the result in assay [2] was inactive.
On to `CC(C)c1ccccc1C(C)C`, for which the Potency entry in assay [1], in assay [3], in assay [4] and in [5] was “inactive” each time. In addition, in [2], the molecule was classed as inactive.
On to `Cc1c(Cn2ccnc2)c2ccccc2n1CCC(=O)O`, for which the Potency entry in assay [1], in assay [3], in assay [4], in [5], in [6] and in [8] was “inactive” in each case. For the same molecule, the Potency result in assay [9] was “inactive”. Moreover, the molecule was classed as inactive in assay [2]. The max activation in [7] was -1.57%.
Turning to `O=C(O)[C@@H]1[C@H]2C[C@H]3c4[nH]c5ccccc5c4CCN3C[C@@H]2CC[C@@H]1O`, the Potency result in assay [1], in assay [3], in assay [4], in assay [5], in assay [6] and in assay [8] was “inactive” throughout. Besides, the Potency result in [9] was “inactive”. In addition, the outcome in [2] was inactive. In [7], the max activation was -0.311%. In addition, the Potency in assay [10] was 1.55 µM (active).
In the case of `NC(N)=N/N=C/c1c(Cl)cccc1Cl`, the Potency in assay [1] is 29.8 µM (active); in [3] it was 29.8 µM (active); in [5], 29.8 µM (active); in assay [10] it was 13.8 µM (active). The molecule was called inactive in assay [2]. The Potency result in assay [4], in assay [6], in [8] and in assay [9] was “inactive” each time. The max activation in assay [7] was -2.41%.
For `O=C(c1ccccc1)c1ccc2n1CCC2C(=O)O` (stereo not drawn), the Potency result in assay [1], in [3], in assay [4], in [5], in [6] and in [8] was “inactive” throughout. Moreover, the Potency result in [9] and in [10] was “inactive” in each case. Also, the result in [2] was inactive. Also, the max activation in [7] was 4.49%.
For `CCOC(=S)SSC(=S)OCC`, the Potency result in [1], in [3], in assay [4], in assay [5], in [6] and in assay [8] was “inactive” each time. Besides, the Potency entry in [9] is “inactive”. In addition, the molecule was called inactive in assay [2]. The max activation in assay [7] was -2.15%.
Take `CC1(C)[C@H]2CC[C@]1(C)[C@H](O)C2`: the Potency result in assay [1], in assay [3], in [4], in assay [5], in [6] and in assay [8] was “inactive” throughout. Besides, the Potency entry in assay [9] and in [10] was “inactive” each time. Also, the call in [2] was inactive. For the same molecule, in assay [7], the max activation is -0.529%.
As to `Cc1cc(NC(=O)C(=O)O)cc(C)c1Oc1ccc(O)c2c1CCC2`, the Potency entry in assay [1], in [3], in assay [4] and in [5] was “inactive” in each case. Moreover, the result in assay [2] was inactive.
For the molecule `CCC(=O)OC(C)(C)C1CC=C(C)CC1` (stereo not drawn), the Potency entry in assay [1], in assay [3], in assay [4], in [5] and in assay [6] was “inactive” in each case. Also, the call in assay [2] was inactive.
Consider `NCCCN(CCO)CCO`, for which the Potency entry in [1], in [3], in [4], in [5] and in assay [6] was “inactive” each time. In addition, the call in [2] was inactive.
On to `Nc1nc(N)c2nc(CNc3ccc(C(=O)N[C@@H](CCC(=O)O)C(=O)O)cc3)cnc2n1`, for which the Potency entry in assay [1], in assay [3], in assay [4] and in [5] was “inactive” in each case. The call in assay [2] was inactive.
Regarding `C#CCOC(=O)[C@@H](C)Oc1ccc(Oc2ncc(Cl)cc2F)cc1`, the Potency result in assay [1], in assay [3], in assay [4], in [5] and in assay [6] was “inactive” each time. For the same molecule, the molecule was called inactive in assay [2].
On to `COc1ccc(C(C)=O)cc1`, for which the Potency entry in assay [1], in assay [3], in [4], in assay [5], in assay [6] and in [10] was “inactive” in each case. In addition, the call in assay [2] was inactive.
Regarding `Cc1cc(CC(=O)O)c(C)n1-c1ccc(Cl)cc1`, the Potency entry in [1], in assay [3], in assay [4], in assay [5], in [6] and in assay [8] was “inactive” each time. The Potency result in assay [9] was “inactive”. The result in [2] was inactive. In addition, the max activation in assay [7] is 0.177%.
In the case of `Cc1cc(C)c(S(=O)(=O)O)cc1N=Nc1cc(S(=O)(=O)O)c2ccccc2c1O`, the results for the Potency in assay [1], in [3] and in [5] were 24.3 µM (active), 30.6 µM (active) and 34.4 µM (active), respectively. Also, the outcome in assay [2] was inactive. The Potency entry in assay [4] and in [6] was “inactive” throughout.
Take `Cn1c(=O)c2c(ncn2CC(O)CO)n(C)c1=O` (stereo not drawn): the Potency entry in [1], in assay [3], in assay [4], in [5], in assay [6] and in assay [8] was “inactive” throughout. Also, the Potency result in assay [9] and in assay [10] was “inactive” each time. Besides, in [2], the call was inactive. The max activation in assay [7] is -1.09%.

For the origin of these results see PubChem BioAssay (Tox21).
